Eight compounds from PubChem BioAssay can be followed below.

Test [1] deals with Calcium-dependent protein kinase 1 (Plasmodium falciparum (isolate 3D7)) (UniProt P62344). Kind of test: PfCDPK1 kinase inhibitors, biochemical, TCAMS library (AID 1159585; cut-off not given, nearly all actives have IC50 up to about 0.98 µM;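 further: inhibitors leave more ATP so luminescence rises with inhibition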). The note with it: recombinant PfCDPK1, Kinase-Glo ATP depletion luminescence. (Kinase-Glo measures the ATP left after a reaction by luminescence.)
For test [2], the target named is Plasmodium falciparum protein kinase 6 (PK6, PF3D7_1337100) (UniProt Q8IDW1). Kind of test: PfPK6 kinase inhibitors, biochemical, TCAMS library (AID 1159586). Conditions: recombinant PfPK6, Kinase-Glo ATP depletion luminescence.
Test [3] concerns the target Protein kinase 7 (PK7), Plasmodium falciparum 3D7 (PF3D7_0213400) (UniProt Q7YTF7). Nature of the test: inhibition of Plasmodium PK7 catalytic activity – biochemical, TCAMS antimalarial set, Kinase-Glo luminescence (AID 1159587). Conditions: recombinant PfPK7, Kinase-Glo ATP depletion luminescence.
Test [4] addresses Calcium-dependent protein kinase 4 (Plasmodium falciparum (isolate 3D7)) (UniProt Q8IBS5). Nature of the test: PfCDPK4 kinase inhibitors, biochemical, TCAMS library (AID 1159588; cut-off not given, nearly all actives have IC50 up to about 0.91 µM). The note with it: recombinant PfCDPK4, Kinase-Glo ATP depletion luminescence.
Test [5] concerns the target 6-phosphogluconate dehydrogenase, decarboxylating (Homo sapiens) (UniProt P52209). Nature of the test: inhibition of human phosphogluconate dehydrogenase – biochemical, recombinant enzyme, NADPH absorbance, primary screen (AID 1159550;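 active means at least 20% inhibition of 6-phosphogluconate dehydrogenase activity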). The note with it: recombinant 6PGD, NADPH absorbance 341 nm; at 10 µM; stronger effect = higher value.
Test [6] in a line: growth inhibition, single agent or in combination, cell-based, chromothripsis tumors, cisplatin or BGB combos (AID 1671449; in the data active means inhibition above about 80%;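 further: cells exposed for 96 hours; 0% = vehicle DMSO and 100% = killing by high DMSO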). Conditions: LFS_MB_P medulloblastoma cells.
A short description of test [7]: growth inhibition, single agent and combos, cell-based, chromothripsis tumors, cisplatin or BGB combos (AID 1671450; in the data active means inhibition above about 80%;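 further: cells exposed to compound for four days; 0% = vehicle DMSO and 100% = cell killing by high DMSO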). Conditions: HDN33 neuroblastoma cells, stronger effect = higher value.
Test [8] in a line: growth inhibition, single agents and combos, ICB984, cell-based, cisplatin or BGB combos, synergistic combos for chromothripsis tumors (AID 1671451).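 Further: cells exposed for 96 hours before readout; 0% = vehicle DMSO and 100% = killing by high DMSO.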 Conditions: ICB984 medulloblastoma cells, drug combinations, stronger effect = higher value.
Test [9] can be described thus: growth inhibition, single agents and combos, LFS_MB_1R, cell-based, cisplatin or BGB combos, synergistic combos for chromothripsis tumors (AID 1671452; in the data active means inhibition above about 80%;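 further: cells exposed for 96 hours before readout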). The note with it: LFS_MB_1R medulloblastoma cells, stronger effect = higher value.
Test [10] in a line: growth inhibition, single agents and combos, HTB85, cell-based, BGB or cisplatin IC20 combos, synergistic combos for chromothripsis tumors (AID 1671453; in the data active means inhibition above about 80%;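 further: cells exposed for 96 hours before readout; 0% = vehicle DMSO and 100% = high DMSO killing control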). The note with it: HTB85 osteosarcoma cells, drug combinations, stronger effect = higher value.
Test [11] in a line: growth inhibition, single agents and combos, CRL2098, cell-based, BGB or cisplatin IC20 combos, synergistic combos for chromothripsis tumors (AID 1671454; in the data active means inhibition above about 80%;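 further: cells exposed for 96 h before readout; 0% = vehicle DMSO and 100% = killing by high DMSO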). The note with it: CRL2098 osteosarcoma cells, drug combinations, stronger effect = higher value.
A short description of test [12]: growth inhibition, single agents and combos, HD-MB03, cell-based, BGB or cisplatin IC20 combos, synergistic combos for chromothripsis tumors (AID 1671455; in the data active means inhibition above about 83%;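 further: 0% = vehicle DMSO and 100% = high DMSO as cytotoxic control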). The note with it: HD-MB03 medulloblastoma cells, stronger effect = higher value.
The nature of test [13]: growth inhibition, single agents and combos, UWB1.289, cell-based, BGB or cisplatin combos, synergistic combos for chromothripsis tumors (AID 1671456; in the data active means inhibition above about 80%;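 further: cells exposed to compound for four days; 0% = vehicle DMSO and 100% = killing by high DMSO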). The note with it: UWB1.289 ovarian carcinoma cells, stronger effect = higher value.
A short description of test [14]: growth inhibition, single agents and combos, LFS_MB_2R, cell-based, cisplatin combos, synergistic combos for chromothripsis tumors (AID 1671457; in the data active means inhibition above about 80%;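 further: cells exposed to compound for four days before readout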). Conditions: LFS_MB_2R medulloblastoma cells, stronger effect = higher value.
A short description of test [15]: growth inhibition, MDA-MB-436, cell-based, BGB or cisplatin combos, synergistic combos for chromothripsis tumors (AID 1671458).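 Further: cells exposed for 96 hours; 0% = vehicle DMSO and 100% = killing by high DMSO.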 Conditions: MDA-MB-436 breast carcinoma growth inhibition, drug combinations, stronger effect = higher value.
Test [16] is described as follows: UWB1.289_BRCA1 ovarian cancer growth, cell-based, BGB or cisplatin combinations (AID 1671459; in the data active means inhibition above about 80%). Conditions: UWB1.289 BRCA1 ovarian carcinoma, drug combinations, stronger effect = higher value.
Test [17] in a line: drug combination toxicity in non-malignant astrocytes – cell-based, BGB or cisplatin IC20 combos, cytotoxicity control for chromothriptic childhood tumor combination screen (AID 1671460; in the data active means inhibition above about 80%;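 further: cells exposed to compounds for 96 hours before viability readout; 0% = vehicle and 100% = killing control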). The note with it: Human astrocytes, viability inhibition, drug combinations, at 0.5 µM, stronger effect = higher value.
The nature of test [18]: BT084 cell growth, single and combined drugs, ICGC_MB145, cisplatin and BGB IC40 combos (AID 1671461; in the data active means inhibition above about 80%;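 further: cells exposed to drugs for 96 hours; 0% = vehicle DMSO and 100% = high DMSO full killing control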). Conditions: BT084 medulloblastoma cells, drug combinations, stronger effect = higher value.
Test [19] can be described thus: RCMB18 cell growth, single agent and combined, cisplatin and BGB IC40 combos (AID 1671462; in the data active means inhibition above about 80%;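 further: cells exposed to compound for four days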). Conditions: RCMB18 medulloblastoma cells, stronger effect = higher value.
Test [20] is described as follows: CRL1545 cell growth, single agent and combined, cisplatin and BGB IC20 combos (AID 1671464; in the data active means inhibition above about 80%;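 further: cells exposed to compound for 96 hours before readout; 0% = vehicle DMSO and 100% = high DMSO killing control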). Conditions: CRL1545 osteosarcoma cells, stronger effect = higher value.
[21] abbreviates: measured here: combination with BGB IC40, at 0.05 µM.
Where [22] appears, read: measured here: with BGB IC20 combination, at 0.5 µM.
[23] abbreviates: measured here: with cisplatin IC20 combination, at 0.5 µM.
Setting [24] is: measured here: combination with cisplatin, at 0.5 µM.
[25] abbreviates: measured here: combination with cisplatin, at 5 µM.

For some of these results: Entries with a potency or affinity are not part of this list. Calls of active or inactive are those of the source. Unless noted, how the calls were made is not given here.

Chain of Calcium-dependent protein kinase 1 (Plasmodium falciparum (isolate 3D7)) (P62344 whole entry, looked up): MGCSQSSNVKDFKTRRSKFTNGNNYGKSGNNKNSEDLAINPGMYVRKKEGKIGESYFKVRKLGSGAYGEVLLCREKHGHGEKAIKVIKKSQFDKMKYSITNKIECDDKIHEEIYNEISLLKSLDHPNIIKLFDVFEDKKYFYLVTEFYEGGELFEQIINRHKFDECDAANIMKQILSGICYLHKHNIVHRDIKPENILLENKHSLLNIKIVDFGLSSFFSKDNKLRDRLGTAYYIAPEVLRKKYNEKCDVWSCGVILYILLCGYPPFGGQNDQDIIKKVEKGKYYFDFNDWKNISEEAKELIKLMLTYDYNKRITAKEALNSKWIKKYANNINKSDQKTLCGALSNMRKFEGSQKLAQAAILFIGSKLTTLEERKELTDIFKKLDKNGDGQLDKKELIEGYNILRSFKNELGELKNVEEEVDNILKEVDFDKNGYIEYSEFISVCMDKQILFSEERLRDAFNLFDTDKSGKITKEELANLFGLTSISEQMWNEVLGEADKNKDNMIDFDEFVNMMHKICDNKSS
Chain of Plasmodium falciparum protein kinase 6 (PK6, PF3D7_1337100) (Q8IDW1 1-305): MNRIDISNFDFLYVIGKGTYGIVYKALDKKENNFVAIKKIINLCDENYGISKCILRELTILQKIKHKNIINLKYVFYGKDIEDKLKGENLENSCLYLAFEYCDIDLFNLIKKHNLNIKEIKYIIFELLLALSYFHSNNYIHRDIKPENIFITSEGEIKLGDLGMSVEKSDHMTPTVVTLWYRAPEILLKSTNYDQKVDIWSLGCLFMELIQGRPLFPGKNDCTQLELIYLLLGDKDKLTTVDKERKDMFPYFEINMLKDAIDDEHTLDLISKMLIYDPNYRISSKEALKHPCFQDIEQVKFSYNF
Chain of Protein kinase 7 (PK7), Plasmodium falciparum 3D7 (PF3D7_0213400) (Q7YTF7 1-343): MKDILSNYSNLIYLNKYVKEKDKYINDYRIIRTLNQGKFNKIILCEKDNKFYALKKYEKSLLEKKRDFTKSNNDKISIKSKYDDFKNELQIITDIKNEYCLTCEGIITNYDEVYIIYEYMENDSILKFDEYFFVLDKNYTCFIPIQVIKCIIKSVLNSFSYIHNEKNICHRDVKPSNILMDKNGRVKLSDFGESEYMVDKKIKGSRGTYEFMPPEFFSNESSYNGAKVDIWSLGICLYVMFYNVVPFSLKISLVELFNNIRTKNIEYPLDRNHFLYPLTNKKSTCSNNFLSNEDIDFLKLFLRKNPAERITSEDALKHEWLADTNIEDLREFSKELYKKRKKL
Chain of Calcium-dependent protein kinase 4 (Plasmodium falciparum (isolate 3D7)) (Q8IBS5 whole entry, looked up): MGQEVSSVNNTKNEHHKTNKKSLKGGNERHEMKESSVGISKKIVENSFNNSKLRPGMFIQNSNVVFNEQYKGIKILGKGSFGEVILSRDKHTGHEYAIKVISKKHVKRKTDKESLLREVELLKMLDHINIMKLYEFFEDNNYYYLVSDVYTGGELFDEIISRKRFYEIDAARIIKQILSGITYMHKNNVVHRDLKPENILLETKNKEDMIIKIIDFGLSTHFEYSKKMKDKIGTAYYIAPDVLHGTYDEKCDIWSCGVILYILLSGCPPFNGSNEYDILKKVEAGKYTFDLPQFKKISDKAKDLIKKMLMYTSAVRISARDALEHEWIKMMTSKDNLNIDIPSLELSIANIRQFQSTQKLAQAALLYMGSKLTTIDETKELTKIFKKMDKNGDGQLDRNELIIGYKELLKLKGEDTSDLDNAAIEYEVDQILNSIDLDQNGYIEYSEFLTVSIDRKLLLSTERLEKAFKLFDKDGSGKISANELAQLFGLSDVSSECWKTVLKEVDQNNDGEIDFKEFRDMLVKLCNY
Chain of 6-phosphogluconate dehydrogenase, decarboxylating (Homo sapiens) (P52209 whole entry, looked up): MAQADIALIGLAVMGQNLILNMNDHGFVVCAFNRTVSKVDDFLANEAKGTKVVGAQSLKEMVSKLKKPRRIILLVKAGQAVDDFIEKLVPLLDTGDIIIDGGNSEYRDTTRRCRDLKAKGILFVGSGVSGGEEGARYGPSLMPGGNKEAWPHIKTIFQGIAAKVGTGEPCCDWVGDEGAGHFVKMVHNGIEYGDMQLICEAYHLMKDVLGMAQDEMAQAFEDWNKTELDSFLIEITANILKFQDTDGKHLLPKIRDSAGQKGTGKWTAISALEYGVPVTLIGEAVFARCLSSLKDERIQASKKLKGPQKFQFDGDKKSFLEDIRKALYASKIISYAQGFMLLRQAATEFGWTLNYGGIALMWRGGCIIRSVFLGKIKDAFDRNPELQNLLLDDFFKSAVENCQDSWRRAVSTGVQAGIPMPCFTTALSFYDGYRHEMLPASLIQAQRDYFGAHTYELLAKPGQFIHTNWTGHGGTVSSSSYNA

Take `CCC[C@@H]([C@H](CC(C)C)C(=O)N[C@@H](CCCCNC(=O)OCc1ccccc1)C(=O)Nc1ncccn1)N(O)C=O`: the outcome in [1], in test [2], in test [3] and in test [4] was inactive.

In the case of `Oc1cccc(-c2nc(-c3ccc4oc5ccc(-c6nc(-c7cccc(O)c7)[nH]c6-c6ccccc6)cc5c4c3)c(-c3ccccc3)[nH]2)c1`, the result in test [1], in test [2], in test [3] and in test [4] was inactive.

Turning to `CCn1c(/C=C/c2cc(Br)ccc2O)nc2ccccc2c1=O`, the outcome in test [1], in [2], in test [3] and in [4] was inactive.

As for `CCCO[C@H](C(=O)OC)[C@H](CC1Cc2ccccc2C1)C(=O)NCCC1=CCCCC1`, the result in test [1], in test [2], in test [3] and in test [4] was inactive.

Take `CCCC[C@H](C(=O)NCc1ccccc1C(F)(F)F)N1C(=O)CCC1C(=O)Nc1ccc([N+](=O)[O-])cc1` (some centres not stated): the result in test [1], in test [2], in [3] and in test [4] was inactive.

For `CN(C)C(=S)N/N=C/c1cccc(O)c1O`, the result in test [1], in test [2], in [3] and in test [4] was inactive.

Take `CC1(C(=O)O)CCC2(C)CCC3(C)C(=CC(=O)C4C5(C)CCC(OC(=O)CCC(=O)O)C(C)(C)C5CCC43C)C2C1` (configuration not stated): the inhibition in test [5] was 6.14% (inactive); in test [6] (at 0.5 µM, stronger effect = higher value) it was -21.3% (inactive); in [6] (measured here: combination with BGB IC20, at 0.005 µM), -7.44%; in [6] (measured here: combination with BGB IC40, at 0.005 µM), -24.5%; in test [6] (setting [21]), -6.64%; in test [6] (measured here: combination with cisplatin, at 0.5 µM, stronger effect = higher value) it was -25.4%. The inhibition in test [6] (measured here: combination with cisplatin, at 5 µM, stronger effect = higher value) was 6.61%; in [7] (BGB combo, at 5 µM) it was -10.4%; in test [7] (at 0.5 µM), -10.5% (inactive); in test [7] (cisplatin combo, at 5 µM) it was -11.2%; in test [7] (setting [22]), -1.57%; in test [7] (setting [23]) it was -3.76%. Moreover, the inhibition in test [7] (single agent, at 5 µM) is 0.047%; in test [8] (BGB IC20 combo, at 0.005 µM), -6.54%; in test [8] (BGB IC40 combo, at 0.005 µM), -25.3%; in test [8] (BGB IC40 combo, at 0.05 µM), 3.64%; in test [8] (at 0.5 µM), -16.5% (inactive); in test [8] (cisplatin combo, at 0.05 µM), 3.64%. Moreover, the inhibition in test [8] (cisplatin combo, at 0.5 µM) is -24%; in [8] (cisplatin combo, at 5 µM) it was -37.6%; in test [8] (measured here: 5 uM single agent, at 5 µM), -21.7%; in test [9] (at 0.5 µM) it was -0.8% (inactive); in test [9] (setting [21]), -15.6%; in test [9] (setting [24]), 21.2%. The inhibition in test [9] (setting [25]) is -0.5%; in test [10] (at 0.5 µM) it was -18% (inactive); in [10] (measured here: with BGB IC20, at 0.5 µM), -38.9%; in [10] (measured here: with BGB IC20, at 5 µM), -13.2%; in test [10] (measured here: with cisplatin IC20, at 0.5 µM), -4%; in test [10] (measured here: with cisplatin IC20, at 5 µM), -11%. Besides, the inhibition in test [10] (single agent, at 5 µM) is -22.6%; in [11] (at 0.5 µM), -75% (inactive); in test [11] (measured here: combination with BGB at IC20, at 0.5 µM), -54.3%; in [11] (measured here: combination with cisplatin at IC20, at 0.5 µM), -113%; in [12] (at 0.5 µM), 0.23% (inactive); in test [12] (measured here: combo with BGB at IC20, at 0.5 µM), -6.04%. Besides, the inhibition in test [12] (measured here: combo with cisplatin at IC20, at 0.5 µM) is 5.01%; in test [13] (at 0.5 µM), -3.45% (inactive); in [13] (measured here: inhibition with BGB combination, at 0.05 µM) it was -24.1%; in [13] (measured here: inhibition with cisplatin combination, at 0.05 µM), -15.6%; in test [14] (at 0.5 µM) it was -24.3% (inactive); in test [14] (setting [24]) it was -26.3%. The inhibition in test [14] (setting [25]) is -19.2%; in [15] (at 0.5 µM), -23.5% (inactive); in [15] (measured here: BGB combination, at 0.5 µM), -21%; in test [15] (measured here: BGB combination, at 5 µM) it was -30.2%; in test [15] (measured here: cisplatin combination, at 0.5 µM), -40.5%; in test [15] (measured here: cisplatin combination, at 5 µM), -24%. Moreover, the inhibition in test [16] (BGB combination, concentration series, at 5 µM) was -13.7%; in [16] (at 0.5 µM), -12.8% (inactive); in test [16] (cisplatin combination, concentration series, at 5 µM) it was 3.23%; in [17], -10.9% (inactive); in [17] (measured here: combo with BGB IC20) it was -14.8%; in test [17] (measured here: combo with cisplatin IC20), -13.4%. The inhibition is -17.1% (inactive) in [18] (at 0.5 µM); 5.31% in test [18] (cisplatin combination, at 0.5 µM); -38.2% in [18] (cisplatin combination, at 5 µM); -1.75% in test [18] (measured here: BGB IC40 combination 0.05 uM, at 0.05 µM); -40.2% in test [18] (single agent, at 5 µM); -19.6% (inactive) in test [19] (at 0.5 µM). For the same compound, the inhibition in test [19] (cisplatin combo, at 5 µM) is 13.2%; in [19] (measured here: BGB IC40 combination, at 0.05 µM) it was -21.9%; in test [19] (setting [24]), -3.15%; in [19] (single agent, at 5 µM) it was -16.1%; in test [20] (at 0.5 µM) it was -42.7% (inactive); in test [20] (setting [22]) it was -46.3%. The inhibition is -40.9% in [20] (setting [23]); 5.52% in [20] (single agent, at 0.05 µM); 7.12% in [20] (single agent, at 5 µM).

On to `Oc1c(/C=N/n2cnnc2)sc2ccccc12`, for which the result in test [1], in [2], in [3] and in test [4] was inactive.

The term inhibition denotes the relative decrease from the control value, in per cent.
